Out of some 370,000 compounds screened, about 3,700 (1%) were called active. The entries come from a sample that favours actives as a whole. Unmarked numbers belong to inactive results.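 The calls were made as follows: active = activation above the mean over all tested compounds plus 3 SD (cut at about 0.9% in these data); inactive = the rest.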
What follows are compounds tested on Nuclear hormone receptor DAF-12 (Strongyloides stercoralis) (assay: ssDAF-12 driven luciferase reporter activation – cell-based, luminescence, HEK293, GRIP1 co-expression, lit1-tk-luc, primary screen (AID 652126;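 also: 0% = DMSO-only wells and 100% = 3 µM delta7-dafachronic acid wells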)). Settings: HEK293 ssDAF-12/GRIP1 lit1-tk-luc reporter, at 6.8 µM, active compounds read high, % of 3 µM dafachronic acid response.

First: O=S(=O)(c1ccc2c(c1)OCCCO2)N1CCN(S(=O)(=O)c2c(F)cccc2F)CC1
Second: O=C(NCc1cccs1)C1CCCN(S(=O)(=O)c2ccc([N+](=O)[O-])cc2)C1 (stereo unspecified)
The activation of the first is higher: -0.38% for the first, -1.79% for the second.

Going from `COC(=O)C1=CO[C@@H](O[C@@H]2O[C@H](CO)[C@@H](O)[C@H](O)[C@H]2O)C2C1C[C@H](O)[C@@H]2C` (stereo partly specified) to `COC(=O)[C@]12C[C@H](CC(=O)N3CCOCC3)C(=O)N(Cc3ccc(Cl)cc3Cl)C1=C[C@H](COCc1ccccc1)O[C@@H]2C`, the activation rises from -1.3% to -0.98%.

Going from `CC(OC(=O)c1cc2ccccc2o1)C(=O)Nc1ccc(N2CCOCC2)cc1` (stereo unspecified) to `Cc1cccc(-n2nc3c(c2NC(=O)c2cc4ccccc4o2)CS(=O)(=O)C3)c1`, the activation rises from -1.36% to -0.31%.

Going from `CC(=O)N1CCc2cc(S(=O)(=O)NCCC(=O)N3CCCC3)ccc21` to `Cc1nc2ccc(S(=O)(=O)NCC(=O)O)cc2s1`, the activation falls from -0.66% to -0.93%.

Compared with `Nc1[nH]c(/C=C2/CCCCC2n2[nH]c(=O)n(-c3ccccc3)c2=O)c(Cc2ccccc2)[n+]1Cc1ccccc1` (stereo unspecified), `COC(=O)[C@]12C[C@H](CC(=O)NCc3ccccc3)C(=O)N(Cc3ccccc3)C1=C[C@H](COCc1ccccc1)O[C@@H]2C` is lower in activation: -1.51% for the first, -1.73% for the second.

First: O=C(CSc1nnc(-c2c[nH]c3ccccc23)o1)c1ccccc1
Second: CCc1cc(C(c2ccccc2OC)N2CCOCC2)c(NC(=O)c2ccccc2)s1 (stereo unspecified)
The activation of the first is higher: -0.81% for the first, -1.1% for the second.

First: CCCn1cc(SCC(N)=O)c2ccccc21
Second: CCCCCNC(=O)C(c1ccc(OC)cc1)n1c(=O)c(-c2ccccc2)nc2ccccc21 (stereo unspecified)
The activation of the first is lower: -0.92% for the first, -0.6% for the second.

First: N#Cc1ccccc1OC[C@@H](O)CN1CCC(C(O)(c2ccccc2)c2ccccc2)CC1
Second: CC(CCN1CCC(C(O)(c2ccccc2)c2ccccc2)CC1)Oc1ccc([N+](=O)[O-])cc1Cl (stereo unspecified)
The activation of the first is lower: -0.74% for the first, -0.24% for the second.

Going from `Cc1c(NC(=O)CN(C)CC(=O)Nc2ccc(F)c(F)c2F)c(=O)n(-c2ccccc2)n1C` to `CCOC(=O)C(=O)N(Cc1ccccc1)c1ccccc1C(=O)Nc1cc(OC)ccc1OC`, the activation falls from -0.43% to -1.83%.

First: Cc1ccc(S(=O)(=O)/N=C2\C=C(NS(=O)(=O)c3ccc(C)cc3)C(=O)c3ccccc32)cc1
Second: CNC(=O)COc1ccc(S(=O)(=O)Nc2ccccc2)cc1
The activation of the first is lower: -0.8% for the first, -0.41% for the second.

Going from `O=C(CNC1CCCCC1)NCC1(c2ccccc2)CCCC1` to `COC(=O)[C@]1(C#N)CC(=O)N(CC2CCCCC2)[C@@H]1c1ccccc1`, the activation rises from -1.46% to 0.53%.

Compared with `CCC(NC(=O)C1C2C=CC3(CN(Cc4ccccc4)C(=O)C13)O2)c1ccccc1` (stereo unspecified), `COc1ccc(C(C(=O)NCc2ccccc2)n2c(=O)c(-c3ccccc3)nc3ccccc32)cc1` (stereo unspecified) is higher in activation: -1.54% for the first, -0.84% for the second.

First: O=C(NCc1cccs1)C1CCN(S(=O)(=O)c2ccccc2[N+](=O)[O-])CC1
Second: Cc1ccc(/C=C/C(=O)O)cc1S(=O)(=O)N1CCC(Cc2ccccc2)CC1
The activation of the first is higher: -1.16% for the first, -1.4% for the second.

Compared with `N#CCC[C@H]1CC[C@]2(CCCN(Cc3ccc(Cl)cc3)C2)O1`, `Cc1ccc(CN2CCCCC(NC(=O)C3CCCCC3)C2=O)cc1` (stereo unspecified) is higher in activation: -1.32% for the first, -0.73% for the second.

Going from `O=C(Nc1ccc(F)cc1)c1cc2c(s1)CCCC2` to `CC(C)Oc1ccc(C(=O)NCC(=O)Nc2ccc3c(c2)CCC3)cc1`, the activation falls from 0.25% to -0.37%.

Going from `COCCCNc1nc2ccccc2nc1NS(=O)(=O)c1ccc(F)cc1` to `Cc1ccc(S(=O)(=O)C(C#N)c2nc3ccccc3nc2N2CCCC2)cc1C` (stereo unspecified), the activation falls from -0.23% to -0.41%.

First: Cc1cc(C(=O)NN=C/C=C/c2ccco2)n[nH]1
Second: Cc1ccc(-c2nnc(SCC(=O)Nc3ccc(Oc4ccccc4)cc3)n2Cc2ccco2)cc1
The activation of the first is higher: -0.85% for the first, -1.75% for the second.

First: O=C(Nc1ccccc1)N1CCN(Cc2nc3ccccc3c(=O)[nH]2)CC1
Second: COc1ccc(C(=O)O)cc1S(=O)(=O)NC1CCN(Cc2ccccc2)CC1
The activation of the first is higher: -0.67% for the first, -1.42% for the second.

Going from `COc1ccc(C(=O)Nc2ccnn2C2CCN(Cc3ccncc3)CC2)cc1` to `COc1ccc(C#CCNCc2ccc(OC)cc2OC)cc1`, the activation falls from -0.78% to -1.38%.

Going from `Cc1nc(CNc2ncnc3ccc(-c4ccc5c(c4)OCO5)cc23)cs1` to `CC(C)CNc1cccc2c1S(=O)(=O)N(Cc1cn(Cc3ccccc3C(F)(F)F)nn1)Cc1ccccc1O2`, the activation rises from -1.38% to -0.93%.

First: COCCNc1nc(N)c([N+](=O)[O-])c(NCCO)n1
Second: Nc1nc(Nc2ccccc2F)nc(NC2CCCCC2)c1[N+](=O)[O-]
The activation of the first is lower: -1.31% for the first, -0.48% for the second.

First: CCS(=O)(=O)N1Cc2ccccc2CC1C(=O)Nc1nc2ccc(F)cc2s1 (stereo unspecified)
Second: COc1ccc(C)cc1S(=O)(=O)NC1CCCCC1
The activation of the first is higher: 0.55% for the first, -0.84% for the second.

For `CCCCN1CCN(C(=O)c2ccc3c(c2)NC(=O)C(C)(C)O3)CC1`, the activation was -1.34%.

With `Cc1ccc(NC(=O)c2cc3ccccc3o2)cc1` the activation was 2.98% (active).
`NC(=O)CSc1c[nH]c2ccccc12` was tested, and the activation was 1.11% (active).
In the case of `COc1ccc(S(=O)(=O)/N=C2\C=C(NS(=O)(=O)c3ccccc3)C(=O)c3ccccc32)cc1`, the activation was 1.6% (active).
In the case of `COc1ccc(NC(=O)C(c2ccncc2)n2c(=O)c(-c3cc4ccccc4[nH]3)nc3ccccc32)cc1` (stereo unspecified), the activation was 1.22% (active).
For `O=C(Nc1ccc2c(c1)CCC2)c1ccc(Br)s1`, the activation was 1.14% (active).
For `Cc1ccc(S(=O)(=O)Nc2nc3ccccc3nc2N2CCc3ccccc3C2)cc1`, the activation was 1.37% (active).
For `CCc1ccc2oc(-c3ccc(N)cc3)nc2c1`, the activation was 1.77% (active).
For `COc1ccc(C(=O)Nc2sc(C)c(C)c2CN2CCOCC2)cc1`, the activation was 1.65% (active).
For `CNc1nc(Nc2ccc(C)c(Cl)c2)nc(N)c1[N+](=O)[O-]`, the activation was 2.25% (active).
For `NS(=O)(=O)c1ccc2nc(NC(=O)CS(=O)(=O)c3ccc(F)cc3)sc2c1`, the activation was 1.3% (active).
For `COc1ccc(C(=O)NCc2ccccc2C)cc1S(=O)(=O)NC1CCCC1`, the activation was 0.92% (active).

Reference: PubChem BioAssay AID652126 (The Scripps Research Institute Molecular Screening Center, 2013)
